Our source for the log2 fold change values is the supplement of paper PMC10849652.

About 8,800 targets were measured; listed, in parts, are those with a hit and a random draw of the rest. About 0.5% of all pairs of compound and target were hits. A number with no mark means an inactive call.

UniProt Q9UKE5, sequence (Q9UKE5 whole entry, looked up): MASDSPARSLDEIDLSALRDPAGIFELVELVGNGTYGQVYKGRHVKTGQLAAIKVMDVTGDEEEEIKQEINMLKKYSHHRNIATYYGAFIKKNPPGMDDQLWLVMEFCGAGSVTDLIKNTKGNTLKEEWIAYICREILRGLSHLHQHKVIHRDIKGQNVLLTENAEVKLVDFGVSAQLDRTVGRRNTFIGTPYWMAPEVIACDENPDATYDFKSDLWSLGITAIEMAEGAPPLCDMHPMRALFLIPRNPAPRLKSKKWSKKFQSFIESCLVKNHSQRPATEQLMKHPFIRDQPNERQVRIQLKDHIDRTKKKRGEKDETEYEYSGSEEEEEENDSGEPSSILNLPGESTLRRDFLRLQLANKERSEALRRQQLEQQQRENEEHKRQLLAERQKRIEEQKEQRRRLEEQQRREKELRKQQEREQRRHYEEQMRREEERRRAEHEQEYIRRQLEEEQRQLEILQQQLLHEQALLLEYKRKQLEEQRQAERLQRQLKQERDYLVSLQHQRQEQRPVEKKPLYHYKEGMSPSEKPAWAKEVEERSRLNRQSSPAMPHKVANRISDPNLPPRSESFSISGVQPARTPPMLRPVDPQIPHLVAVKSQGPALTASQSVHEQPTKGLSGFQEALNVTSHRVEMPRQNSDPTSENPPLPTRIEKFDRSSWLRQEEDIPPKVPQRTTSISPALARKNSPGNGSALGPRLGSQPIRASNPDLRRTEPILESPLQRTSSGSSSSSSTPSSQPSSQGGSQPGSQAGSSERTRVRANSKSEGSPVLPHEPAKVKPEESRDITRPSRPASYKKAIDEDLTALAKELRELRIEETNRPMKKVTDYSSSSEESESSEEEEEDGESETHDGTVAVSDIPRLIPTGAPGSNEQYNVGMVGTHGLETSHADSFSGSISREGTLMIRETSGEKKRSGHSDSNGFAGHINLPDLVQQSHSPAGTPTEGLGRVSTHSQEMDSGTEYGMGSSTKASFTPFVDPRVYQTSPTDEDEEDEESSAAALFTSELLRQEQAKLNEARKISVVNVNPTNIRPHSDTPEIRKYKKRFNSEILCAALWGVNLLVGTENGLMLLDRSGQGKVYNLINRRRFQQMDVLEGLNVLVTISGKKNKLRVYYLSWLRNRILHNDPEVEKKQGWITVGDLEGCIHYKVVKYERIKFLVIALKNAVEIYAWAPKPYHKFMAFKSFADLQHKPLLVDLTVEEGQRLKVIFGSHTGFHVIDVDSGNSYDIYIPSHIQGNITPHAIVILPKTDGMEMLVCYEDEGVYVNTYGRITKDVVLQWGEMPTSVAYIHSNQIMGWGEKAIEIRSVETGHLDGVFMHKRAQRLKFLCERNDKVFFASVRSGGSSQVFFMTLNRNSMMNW
UniProt Q9BRN9, sequence (Q9BRN9 whole entry, looked up): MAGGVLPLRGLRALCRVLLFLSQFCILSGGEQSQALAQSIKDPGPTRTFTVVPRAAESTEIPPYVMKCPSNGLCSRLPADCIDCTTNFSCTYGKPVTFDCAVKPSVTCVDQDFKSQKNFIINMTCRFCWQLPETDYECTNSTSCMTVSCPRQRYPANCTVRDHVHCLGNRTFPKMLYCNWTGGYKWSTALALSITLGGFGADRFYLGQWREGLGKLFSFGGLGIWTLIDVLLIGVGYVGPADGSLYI
UniProt O60637, sequence (O60637 whole entry, looked up): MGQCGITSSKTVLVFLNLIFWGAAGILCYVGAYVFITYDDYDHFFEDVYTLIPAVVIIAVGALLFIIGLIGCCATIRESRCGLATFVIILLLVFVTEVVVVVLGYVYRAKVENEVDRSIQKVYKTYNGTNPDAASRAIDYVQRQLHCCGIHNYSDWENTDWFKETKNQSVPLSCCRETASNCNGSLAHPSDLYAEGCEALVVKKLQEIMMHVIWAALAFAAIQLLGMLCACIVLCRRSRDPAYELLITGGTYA
UniProt Q9H6P5, sequence (Q9H6P5 whole entry, looked up): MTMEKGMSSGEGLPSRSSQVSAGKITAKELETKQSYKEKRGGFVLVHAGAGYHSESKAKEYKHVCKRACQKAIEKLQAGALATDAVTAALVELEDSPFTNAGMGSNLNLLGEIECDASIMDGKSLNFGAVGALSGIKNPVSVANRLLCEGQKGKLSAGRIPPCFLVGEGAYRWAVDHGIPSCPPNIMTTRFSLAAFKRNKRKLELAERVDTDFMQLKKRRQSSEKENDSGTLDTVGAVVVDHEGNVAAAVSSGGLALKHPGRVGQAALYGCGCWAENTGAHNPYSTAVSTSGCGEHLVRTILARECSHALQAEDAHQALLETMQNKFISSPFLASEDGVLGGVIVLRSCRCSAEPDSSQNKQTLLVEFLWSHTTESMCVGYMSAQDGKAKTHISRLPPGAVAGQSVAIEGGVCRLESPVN
UniProt Q8TDI8, sequence (Q8TDI8 whole entry, looked up): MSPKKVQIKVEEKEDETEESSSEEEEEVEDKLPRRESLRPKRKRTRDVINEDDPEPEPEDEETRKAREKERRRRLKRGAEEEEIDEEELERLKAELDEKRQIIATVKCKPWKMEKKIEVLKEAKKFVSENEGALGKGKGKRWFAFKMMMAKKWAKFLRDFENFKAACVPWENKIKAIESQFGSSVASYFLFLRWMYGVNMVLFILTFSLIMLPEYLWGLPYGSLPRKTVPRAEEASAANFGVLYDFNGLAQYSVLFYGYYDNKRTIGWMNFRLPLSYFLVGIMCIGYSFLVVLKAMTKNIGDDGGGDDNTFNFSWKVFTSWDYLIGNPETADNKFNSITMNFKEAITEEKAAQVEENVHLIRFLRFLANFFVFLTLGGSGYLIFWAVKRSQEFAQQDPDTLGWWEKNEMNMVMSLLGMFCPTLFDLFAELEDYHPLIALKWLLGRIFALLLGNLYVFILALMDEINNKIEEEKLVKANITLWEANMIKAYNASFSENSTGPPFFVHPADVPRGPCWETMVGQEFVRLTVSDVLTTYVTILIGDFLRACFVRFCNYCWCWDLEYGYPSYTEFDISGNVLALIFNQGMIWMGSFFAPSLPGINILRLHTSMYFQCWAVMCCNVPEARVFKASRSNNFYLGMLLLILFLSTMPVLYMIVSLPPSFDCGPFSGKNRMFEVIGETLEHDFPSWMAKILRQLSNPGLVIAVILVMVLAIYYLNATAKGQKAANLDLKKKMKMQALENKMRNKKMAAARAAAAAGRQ
UniProt P15884, sequence (P15884 whole entry, looked up): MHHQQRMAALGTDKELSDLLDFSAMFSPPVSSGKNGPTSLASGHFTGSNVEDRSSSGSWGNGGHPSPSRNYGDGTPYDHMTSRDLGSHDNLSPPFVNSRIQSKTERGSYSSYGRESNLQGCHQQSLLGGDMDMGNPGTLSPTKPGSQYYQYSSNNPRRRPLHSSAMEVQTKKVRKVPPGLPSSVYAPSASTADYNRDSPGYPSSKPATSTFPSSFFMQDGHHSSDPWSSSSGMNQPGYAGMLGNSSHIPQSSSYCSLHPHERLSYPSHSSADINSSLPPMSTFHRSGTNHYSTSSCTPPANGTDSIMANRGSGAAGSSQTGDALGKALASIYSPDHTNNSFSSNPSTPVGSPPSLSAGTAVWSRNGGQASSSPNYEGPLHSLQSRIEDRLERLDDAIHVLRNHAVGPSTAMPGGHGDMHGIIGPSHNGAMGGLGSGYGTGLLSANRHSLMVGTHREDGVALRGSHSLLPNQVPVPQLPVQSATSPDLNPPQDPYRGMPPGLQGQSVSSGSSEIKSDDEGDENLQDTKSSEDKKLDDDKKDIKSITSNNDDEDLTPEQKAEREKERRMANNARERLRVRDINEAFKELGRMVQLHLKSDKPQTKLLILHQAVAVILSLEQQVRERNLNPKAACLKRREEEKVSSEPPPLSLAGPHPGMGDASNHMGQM
UniProt Q9H5L6, sequence (Q9H5L6 whole entry, looked up): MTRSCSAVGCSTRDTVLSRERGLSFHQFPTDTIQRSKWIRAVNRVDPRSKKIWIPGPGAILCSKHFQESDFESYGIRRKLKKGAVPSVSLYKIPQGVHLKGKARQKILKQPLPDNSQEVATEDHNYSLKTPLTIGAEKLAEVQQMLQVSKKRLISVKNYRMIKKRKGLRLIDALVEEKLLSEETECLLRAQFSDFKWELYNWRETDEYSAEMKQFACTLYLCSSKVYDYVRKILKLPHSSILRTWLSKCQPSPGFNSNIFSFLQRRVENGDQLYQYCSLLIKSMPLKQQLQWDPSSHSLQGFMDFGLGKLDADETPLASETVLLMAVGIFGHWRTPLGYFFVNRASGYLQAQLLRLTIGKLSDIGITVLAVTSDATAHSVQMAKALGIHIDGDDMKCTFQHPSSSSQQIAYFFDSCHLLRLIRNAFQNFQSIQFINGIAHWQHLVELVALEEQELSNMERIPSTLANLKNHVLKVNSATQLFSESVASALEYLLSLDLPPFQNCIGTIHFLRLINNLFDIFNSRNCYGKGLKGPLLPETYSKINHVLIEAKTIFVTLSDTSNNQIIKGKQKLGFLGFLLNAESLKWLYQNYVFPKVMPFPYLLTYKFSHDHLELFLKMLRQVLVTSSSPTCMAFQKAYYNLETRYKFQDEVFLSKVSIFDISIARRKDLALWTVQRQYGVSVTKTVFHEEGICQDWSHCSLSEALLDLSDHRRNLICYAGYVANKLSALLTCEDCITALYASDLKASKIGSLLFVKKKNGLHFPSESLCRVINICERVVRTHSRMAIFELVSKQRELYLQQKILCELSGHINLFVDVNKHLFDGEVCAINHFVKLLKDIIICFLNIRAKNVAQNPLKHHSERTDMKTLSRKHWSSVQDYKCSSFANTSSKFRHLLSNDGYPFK
UniProt P06753, sequence (P06753 whole entry, looked up): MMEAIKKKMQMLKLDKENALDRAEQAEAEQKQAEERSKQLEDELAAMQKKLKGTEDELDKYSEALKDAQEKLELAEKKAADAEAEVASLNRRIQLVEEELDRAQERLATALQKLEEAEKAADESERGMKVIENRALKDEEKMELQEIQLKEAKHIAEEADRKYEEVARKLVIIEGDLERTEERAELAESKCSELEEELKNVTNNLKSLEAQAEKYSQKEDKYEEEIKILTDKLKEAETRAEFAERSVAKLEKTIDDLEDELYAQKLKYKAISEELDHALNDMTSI
UniProt P62328, sequence (P62328 whole entry, looked up): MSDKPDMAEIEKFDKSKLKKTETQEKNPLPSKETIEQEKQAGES

Compound in the first assay: C1CN(CCC1(CC2=CC=C(C=C2)Cl)N)C3=NC=NC4=C3C=CN4
Nature of the assay: log2 fold change, soluble protein after heating vs DMSO (PISA); higher = thermal stabilisation; K562 lysate, 10 uM; active = over 0.2 and 3.5 SD of the protein, either way, in both replicates (recomputed). The method in brief: (§1)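 Soluble protein was defined as the supernatant remaining after 21,000xg for 90 min, following pooling of heated aliquots and adjustment to 0.5% NP-40 at 4°C. Before that, crude K562 extract at 1 mg/mL protein in PBS pH 7.4 with 1 mM MgCl2 was treated with 10 μM compound for 30 min and heated for 3 min across 48°C-58°C. Quantification used TMTpro 16plex LC-MS/MS with channel sums equalised, and values are log-two fold changes in thermal stability relative to solvent controls from duplicates.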
On to TMEM132A isoform 2 (UniProt Q24JP5), for which the log2 fold change is 0.068.
The same measure, in the same setting: with TASP1 (UniProt Q9H6P5) the figure was 0.092.
The same measure, in the same setting: with TPM3 isoform 3 (UniProt P06753) the figure was -0.068.
The same measure, in the same setting: with TMEM154 (UniProt Q6P9G4) the figure was 0.108.
Consider UBR4 isoform 4 (UniProt Q5T4S7), for which the log2 fold change is -0.094.
On the same count and under the same terms, the result for TNFAIP3 (UniProt P21580) reads 0.09.
On the same count and under the same terms, the result for TRAF7 (UniProt Q6Q0C0) reads 0.116; that for TEC (UniProt P42680), -0.038.
Take TUBB4A (UniProt P04350): the log2 fold change was -0.001.
For TM2D3 (UniProt Q9BRN9), the log2 fold change is 0.088.
On the same count and under the same terms, with TSPAN3 (UniProt O60637) the figure was 0.032; with TLE3 isoform 5 (UniProt Q04726), 0.01.
Still for that read-out and setting: with TCF4 (UniProt P15884) the figure was -0.165; with TRIM3 (UniProt O75382), -0.265.
Same read-out and setting: with TMSB4X (UniProt P62328) the figure was 0.085.
Consider UBN1 (UniProt Q9NPG3), for which the log2 fold change was -0.023.
TEDC1 (UniProt Q86SX3): the log2 fold change is -0.048.
Still for that read-out and setting: the result for TGFBR1 isoform 2 (UniProt P36897) reads -0.102; that for U2AF1L5 (UniProt P0DN76), -0.107.
On the same count and under the same terms, the result for TMC1 (UniProt Q8TDI8) reads -0.081; that for TMPO isoform 2 (UniProt P42167), 0.038; that for TUBGCP5 (UniProt Q96RT8), -0.043.
The same measure, in the same setting: the result for THAP9 (UniProt Q9H5L6) reads 0.098.

Compound in the next assay: C1COCCN1CCN2C3=CC=CC=C3N=C2NC(=O)C4=CC(=CC=C4)[N+](=O)[O-] [IRAK-1-4 Inhibitor I]
The assay is described as above. Summed up: as §1
In the case of TMEM132A isoform 2 (UniProt Q24JP5), the log2 fold change is 0.101.
Still for that read-out and setting: the result for TASP1 (UniProt Q9H6P5) reads 0.055.
The same measure, in the same setting: with TPD52L2 isoform 3 (UniProt O43399) the figure was 0.029.
In the case of TPM3 isoform 3 (UniProt P06753), the log2 fold change was -0.016.
Still for that read-out and setting: with TMEM154 (UniProt Q6P9G4) the figure was 0.019; with UBR4 isoform 4 (UniProt Q5T4S7), 0.097.
On the same count and under the same terms, with TNFAIP3 (UniProt P21580) the figure was 0.047; with TRAF7 (UniProt Q6Q0C0), -0.047.
Same read-out and setting: the result for TNIK isoform 5 (UniProt Q9UKE5) reads -0.038.
With TCF3 isoform 2 (UniProt P15923), the log2 fold change was -0.249.
Still for that read-out and setting: the result for TUBB4A (UniProt P04350) reads 0.086; that for TM2D3 (UniProt Q9BRN9), 0.148; that for TSPAN3 (UniProt O60637), 0.091.
For the target TLE3 isoform 5 (UniProt Q04726), the log2 fold change was -0.021.
As to UBAP2L isoform 1 (UniProt Q14157), the log2 fold change was 0.084.
On the same count and under the same terms, the result for TCF4 (UniProt P15884) reads -0.152; that for TRPM4 (UniProt Q8TD43), -0.152; that for TMSB4X (UniProt P62328), -0.083.
As to TXNRD2 isoform 3 (UniProt Q9NNW7), the log2 fold change was -0.006.
The same measure, in the same setting: the result for TEDC1 (UniProt Q86SX3) reads -0.06; that for U2AF1L5 (UniProt P0DN76), 0.132; that for TMC1 (UniProt Q8TDI8), 0.099.
On the same count and under the same terms, the result for UCP2 (UniProt P55851) reads -0.026; that for TUBGCP5 (UniProt Q96RT8), -0.034.
Turning to THAP9 (UniProt Q9H5L6), the log2 fold change is 0.145.

Compound in another assay: C=CC(=O)N1CCC[C@@H](n2nc(-c3ccc(Oc4ccccc4)cc3)c3c(N)ncnc32)C1 [ibrutinib]
The assay is described as above. Summed up:
as §1
Turning to TASP1 (UniProt Q9H6P5), the log2 fold change was 0.005.
On the same count and under the same terms, the result for TPD52L2 isoform 3 (UniProt O43399) reads 0.288; that for TUBA4A (UniProt C9JQ00), 0.125.
For TFPT (UniProt P0C1Z6), the log2 fold change was 0.046.
For TNFAIP3 (UniProt P21580), the log2 fold change was -0.123.
The same measure, in the same setting: with TENM4 (UniProt Q6N022) the figure was -0.043; with TNIK isoform 5 (UniProt Q9UKE5), 0.07.
On the same count and under the same terms, the result for TUBB4A (UniProt P04350) reads 0.007; that for TM2D3 (UniProt Q9BRN9), 0.02; that for TLE3 isoform 5 (UniProt Q04726), 0.045.
UBAP2L isoform 1 (UniProt Q14157): the log2 fold change was -0.075.
The same measure, in the same setting: the result for TRPM4 (UniProt Q8TD43) reads 0.099.
For TMSB4X (UniProt P62328), the log2 fold change was 0.519.
Still for that read-out and setting: the result for TCF20 (UniProt Q9UGU0) reads -0.025; that for TMPO isoform 2 (UniProt P42167), -0.108; that for TUBGCP5 (UniProt Q96RT8), 0.036.
Same read-out and setting: the result for THAP9 (UniProt Q9H5L6) reads 0.038.

Compound in a further assay: CC(=O)c1cnc2ccc(-c3cc(Cl)c(O)c(Cl)c3)nc2c1N[C@H]1CC[C@H](CN(C)C)CC1
The assay is described as above. The method in brief: as §1
TMEM132A isoform 2 (UniProt Q24JP5): the log2 fold change was 0.676.
Turning to TASP1 (UniProt Q9H6P5), the log2 fold change is 0.04.
On the same count and under the same terms, the result for TFPT (UniProt P0C1Z6) reads 0.1.
Still for that read-out and setting: the result for TPM3 isoform 3 (UniProt P06753) reads 0.066; that for UBR4 isoform 4 (UniProt Q5T4S7), 0.131.
On the same count and under the same terms, with TNFAIP3 (UniProt P21580) the figure was -0.1.
Regarding TENM4 (UniProt Q6N022), the log2 fold change is 0.035.
The same measure, in the same setting: with TEC (UniProt P42680) the figure was -0.096; with TNIK isoform 5 (UniProt Q9UKE5), 0.345; with TUBB4A (UniProt P04350), -0.018.
The same measure, in the same setting: the result for TSPAN3 (UniProt O60637) reads 0.008.
Still for that read-out and setting: with TLE3 isoform 5 (UniProt Q04726) the figure was -0.022.
For UBAP2L (UniProt F8W726), the log2 fold change is 0.275.
On the same count and under the same terms, with TCF4 (UniProt P15884) the figure was -0.285.
On the same count and under the same terms, the result for TRIM3 (UniProt O75382) reads -0.06.
Still for that read-out and setting: the result for TMSB4X (UniProt P62328) reads -0.03.
With UBN1 (UniProt Q9NPG3), the log2 fold change was 0.015.
The same measure, in the same setting: the result for TCF20 (UniProt Q9UGU0) reads 0.128; that for TEDC1 (UniProt Q86SX3), -0.023.
Same read-out and setting: with U2AF1L5 (UniProt P0DN76) the figure was -0.047.
With TMC1 (UniProt Q8TDI8), the log2 fold change was -0.016.
Regarding TUBGCP5 (UniProt Q96RT8), the log2 fold change was 0.363.
The same measure, in the same setting: with THAP9 (UniProt Q9H5L6) the figure was -0.061.
